From PubChem BioAssay AID485270 (The Scripps Research Institute Molecular Screening Center, 2010) come the findings set out here.

Hit rate of the full screen: of about 330,000 compounds, about 5,800 (1.8%) were called active. This is one part of a sample in which actives are shown more often than they occur. Rule as the data show it: active = inhibition mostly above about 38% (no sharp cut-off); inactive = mostly below about 40%.

For the assay, the target named is Orexin/Hypocretin receptor type 1 (Homo sapiens) (UniProt O43613). The assay can be described thus: blocks the human orexin 1 receptor (AID 485270).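 Also: 0% = agonist challenge alone and 100% = reference antagonist.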 The note with it: OX1R-expressing cells, FRET antagonist read-out; at 6.6 µM; active compounds read high.
Orexin/Hypocretin receptor type 1 (Homo sapiens), sequence (O43613 whole entry, looked up): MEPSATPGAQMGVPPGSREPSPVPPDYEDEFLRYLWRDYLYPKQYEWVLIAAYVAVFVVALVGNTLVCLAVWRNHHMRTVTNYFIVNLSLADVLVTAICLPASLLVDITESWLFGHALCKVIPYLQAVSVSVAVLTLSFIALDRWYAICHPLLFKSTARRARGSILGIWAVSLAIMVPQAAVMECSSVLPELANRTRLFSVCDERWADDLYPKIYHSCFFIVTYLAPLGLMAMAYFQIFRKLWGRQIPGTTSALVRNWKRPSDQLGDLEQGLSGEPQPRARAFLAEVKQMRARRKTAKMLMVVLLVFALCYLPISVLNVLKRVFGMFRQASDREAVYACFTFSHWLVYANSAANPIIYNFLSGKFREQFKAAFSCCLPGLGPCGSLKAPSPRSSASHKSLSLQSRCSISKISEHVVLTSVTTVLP
As usually defined, the inhibition is the relative decrease from the control value, in per cent. Regarding `O=C(O)c1ccccc1CSc1nc2ccccc2s1`, the inhibition is 5.76% (inactive).

For `COC(=O)[C@@]1(C)[C@H]2C(=O)N(Cc3ccccc3)C(=O)[C@H]2[C@H]2CN=C(SCC3CC3)N21`, the inhibition is 4.86% (inactive).

With `CNc1ccc(NC(C)=O)cc1[N+](=O)[O-]`, the inhibition is 59.9% (active).

As for `Cc1ccc(C(=O)Cn2cc([N+](=O)[O-])nc2C)cc1`, the inhibition was 16.2% (inactive).

Take `O=C(Nc1ccc2sc3ccccc3c(=O)c2c1)c1ccccc1Cl`: the inhibition is 86.1% (active).

`Cc1cc(NC(=O)CSc2nnc(-c3ccco3)n2N)no1`: the inhibition was 9.57% (inactive).

Regarding `CC(OC(=O)c1c(F)cccc1F)C(=O)NCCC1=CCCCC1` (stereo not given), the inhibition was 6.17% (inactive).

Regarding `COc1ccc(C(=O)OCC(=O)c2ccc(C)c(S(=O)(=O)N3CCOCC3)c2)cc1OC`, the inhibition was 27.8% (inactive).

As to `Cc1cccc(C)c1OC(=O)CSc1nnc(-c2ccccc2)o1`, the inhibition is 27.6% (inactive).

On to `CN(CC(=O)Nc1ccc(C(N)=O)cc1)S(=O)(=O)c1ccc2c(c1)OCCO2`, for which the inhibition is 6.44% (inactive).

For the molecule `COc1cccc(C(=O)NC(=O)Nc2nc(C)cc(C(F)(F)F)n2)c1`, the inhibition was 64.4% (active).

Regarding `CC(C)(C)OC(=O)C[C@H]1C/C=C\C[C@@H](CC(=O)N[C@H](CO)Cc2ccccc2)C(=O)NC[C@@H](c2ccccc2)OC1=O`, the inhibition was 8.19% (inactive).

`Cc1ccc(CNC(=O)CCNS(=O)(=O)c2cccc3nonc23)cc1`: the inhibition is 9.03% (inactive).

For `O=C1CCC/C=C\C[C@@H](CC(=O)N(CCO)Cc2ccccc2)C(=O)NCCO1`, the inhibition is 3.3% (inactive).

Take `O=C(CCCOc1ccccc1)NNC(=O)c1ccc(Cl)cc1`: the inhibition is 2.88% (inactive).

As for `COc1cc(OC)c(NC(=O)c2ccc(Br)o2)cc1Cl`, the inhibition was 81.8% (active).

Turning to `Cc1onc(NC(=O)c2ccc([N+](=O)[O-])o2)c1Br`, the inhibition is 33.4% (inactive).

With `Cn1cccc1C(=O)OCC(=O)c1ccc(Br)s1`, the inhibition was 5.79% (inactive).

For `O=C(NCCN1C(=O)S/C(=C\c2cccnc2)C1=O)c1cccc(OC(F)F)c1`, the inhibition is 33.8% (inactive).

As for `Cn1c(N)c(C(=O)COC(=O)c2ccc3ccccc3c2)c(=O)n(C)c1=O`, the inhibition was 44.9% (active).

Consider `CC(C)(C)OC(=O)C[C@@H]1C/C=C\C[C@@H](CC(=O)N(CCO)Cc2ccccc2)C(=O)N[C@H](Cc2ccccc2)COC1=O`, for which the inhibition is 13.4% (inactive).

On to `Cc1noc(C)c1S(=O)(=O)N(CC(=O)Nc1ccc2c(c1)OCCO2)c1ccc(C(C)C)cc1`, for which the inhibition is 23.3% (inactive).

Take `COc1cccc(/C=C2\C=C(c3ccc(C)cc3)OC2=O)c1OC(C)=O`: the inhibition is -6.31% (inactive).

As to `COc1ccc(N(C)S(=O)(=O)c2cccc3nsnc23)cc1`, the inhibition was 33.6% (inactive).

Consider `O=C(CCNC(=O)c1ccccc1)NN=Cc1ccc(Br)o1`, for which the inhibition was 13.7% (inactive).
